Our source for the growth values is PubChem BioAssay (NCI).

Molecules are shown by their SMILES. The panel holds about 83,000 compounds, 20% with a hit somewhere; the sample as a whole holds those more often.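 For each line, cells grew in 96-well plates with the test compound present at a single concentration for 48 hours.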 Unmarked numbers belong to inactive results. Calls of active or inactive are those of the source. Rule for the calls: active = growth percent below 10; inactive = the rest.

The assay deals with MDA-MB-468 breast. The assay can be described thus: NCI-60 one-dose screen, 48 h (100 = growth as untreated, 0 = no growth, -100 = all killed). As to conditions: 10 µM unless noted.
On to `CCC(O)C(C)(C)C` (stereo not given), for which the growth is 115%.

Consider `C/C(=N\Nc1cc(C)c2ccccc2n1)c1ccccn1`, for which the growth is -63.2% (active).

For `CCN(CC)c1cc(N)c(Cc2c(N)cc(N(CC)CC)cc2Cl)c(Cl)c1`, the growth was -15.8% (active).

Consider `Cc1c(C(N)=O)sc2nc(C)n(/N=c3\scc(-c4ccccc4)n3Cc3ccccc3)c(=O)c12`, for which the growth was 79.9%.

In the case of `Fc1ccc(NCCS)cc1`, the growth is 106%.

Turning to `Cc1[nH]n(C(=O)c2ccncc2)c(=O)c1N=Nc1ccc(S(=O)(=O)Nc2ccncn2)cc1`, the growth is 103%.

For `C=C1C(=O)O[C@H]2[C@H]1CC/C(COC(=O)CCCCCCCCC(=O)OC/C1=C/CC[C@@]3(C)O[C@H]3[C@H]3OC(=O)C(=C)[C@@H]3CC1)=C\CC[C@@]1(C)O[C@@H]21`, the growth is -32.7% (active).

For `Cc1cc(C)c(CCc2cc(C)c(C)cc2C)cc1C`, the growth is 109%.

`c1ccc(CC(NCCNC(Cc2ccccc2)c2ccccc2)c2ccccc2)cc1` (stereo not given): the growth was -32.9% (active).

For `[2H]c1nc(Nc2ncc(F)c(-c3cc(F)c4nc(C)n(C(C)C)c4c3)n2)c([2H])c([2H])c1CN1CCN(CC)CC1`, the growth was 90.1%.

For the compound `O=C(Nc1cccc(C2=NCCN2)c1)c1ccc(OCCCOc2ccc(C(=O)Nc3cccc(C4=NCCN4)c3)cc2)cc1`, the growth is -24.4% (active).

`Oc1ccccc1/C=N\NC(=S)Nc1ccc(F)cc1`: the growth is 2.61% (active).

In the case of `COc1cc(/C=N\NC(=O)CN2CCN(c3cc4c(cc3F)c(=O)c(C(=O)N/N=C/c3cc(OC)c(OC)c(OC)c3)cn4C3CC3)CC2)cc(OC)c1OC`, the growth is -31.1% (active).

As to `Nc1nccc2c1ccn2-c1cccc(NC(=O)c2ccc(N3CCOCC3)c(C(F)(F)F)c2)c1`, the growth was -14.2% (active).

As to `COC(=O)[C@]1(C)CCC[C@]2(C)[C@H]3C[C@@H]4[C@H]5[C@@H]6CC/C(=N\OCC/C(N)=N/O)[C@H]5[C@@]3(CC[C@H]21)CC4(C(C)C)O6`, the growth was 64.1%.

Turning to `Cc1ccc(-c2cc3c(SCC(=O)Nc4cc(C(F)(F)F)ccc4Cl)nccn3n2)cc1`, the growth is -19.3% (active).

Turning to `CCN(CC)CC(=O)Nc1ccc2ncnc(Nc3ccc(Oc4cccc(F)c4)c(Cl)c3)c2c1`, the growth is 13.6%.

For `OCC1CCC(O)C(CO)N1` (stereo not given), the growth is 104%.

Turning to `Cc1ccc(/C=C(\C#N)C(=O)Nc2ncc(Cc3cc(Cl)ccc3Cl)s2)o1`, the growth is 69.6%.

For the compound `CCN(CC)S(=O)(=O)c1ccc(OC)c(NC(=O)c2[nH]c(C)c3c2CCCCC3=O)c1`, the growth was 10.7%.

As for `Cc1nc2c(c(=O)[nH]1)OCN(Cc1ccccc1)C2`, the growth is 108%.

Regarding `O=C(NCCCNc1cc(-c2cn(-c3ccccc3)nc2-c2cccc(O)c2)ccn1)c1ccc(F)cc1`, the growth is -41.4% (active).

With `O=C1NCC(Nc2ccc(Br)cc2Cl)C(=O)N1` (stereo not given), the growth was 124%.

Turning to `Fc1cc2[nH]ncc2c2c3c(c(-c4cn[nH]c4C(F)(F)F)nc12)CCCC3`, the growth was -20.3% (active).

Consider `CC(C)(C)c1cc(-n2c(-c3ccc(Cl)cc3)nc3cc(C(=O)Nc4ccc(Cl)cc4)ccc32)n[nH]1`, for which the growth is 51.7%.

Consider `COc1ccc2nc(-c3ccc(Cl)cc3)cc(C(=O)N3N=C(c4ccc(N)cc4)CC3c3ccccc3)c2c1` (stereo not given), for which the growth was 30.9%.

As for `COc1ccc(/C=C/C(=O)c2ccc(NC(=O)CN3CCN(c4cc5c(cc4F)c(=O)c(C(=O)O)cn5C4CC4)CC3)cc2)cc1`, the growth was 99.1%.

Turning to `CN(C)CC1CCCCCC(CN(C)C)C1=O` (stereo not given), the growth was 15.3%.

Consider `CCN1C(=O)N(CC)C2C1NC(=O)N2/N=C/C=C/c1ccccc1` (stereo not given), for which the growth was 19.5%.

As for `S=C1CCCCCN1`, the growth was 108%.

As to `COS(=O)(=O)CCN(CCOS(C)(=O)=O)S(C)(=O)=O`, the growth is 104%.

Take `CC1(C)NCCC[C@]2(C)[C@H]3CC=C4[C@@H]5C[C@](C)(COC(=O)c6ccccc6C(=O)O)CC[C@]5(C)CC[C@@]4(C)[C@]3(C)CC[C@@H]12`: the growth is 29.5%.

As for `CNc1nc2c(s1)C(c1cc(F)ccc1F)CC(=O)N2` (stereo not given), the growth is -2.32% (active).

As for `C#CCOc1ccc(C(Nc2ccc(Cl)cc2)c2nnnn2C2CCCCC2)cc1` (stereo not given), the growth was 87.1%.

With `O=C(C=P(c1ccccc1)(c1ccccc1)c1ccccc1)c1ccc(Br)cc1`, the growth was 92%.

For the compound `COc1ccc(NC(=O)CCCCCCNC(=O)C(O)(O)C(F)(F)F)cc1`, the growth was 31.8%.

On to `C=CCn1c(SCC(=O)Nc2ccc(C(=O)/C=C/c3ccc(Cl)cc3)cc2)nnc1-c1ccccc1`, for which the growth is 101%.

`COc1ccc(/C=N\NC(=O)c2ccc3nc(-c4ccc(Br)cc4)[nH]c3c2)cc1`: the growth was 32.1%.

As to `COc1ccc(C(=O)/C=C/c2ccc(C)cc2)cc1S(N)(=O)=O`, the growth was 60.4%.

With `OC(CBr)CCBr` (stereo not given), the growth was 97.4%.
